Compounds without any hit were thinned out: in the full panel of roughly 83,000, 20% have a hit.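 Testing used 96-well plates and a 48-hour single-concentration exposure. Example: -40 means 40% of the starting cells died.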 Values without a mark were called inactive. Active and inactive are the calls of the source. How the source made its calls: active means growth percent below 10; inactive means the rest.
Assays:
Assay in all cases: NCI-60 one-dose screen, 48 h (100 = growth as untreated, 0 = no growth, -100 = all killed)
Settings in all cases: 10 µM unless noted
[1] = test system: SR leukemia
[2] = test system: RPMI-8226 leukemia
[3] = test system: OVCAR-8 ovarian
[4] = test system: OVCAR-5 ovarian
[5] = test system: OVCAR-4 ovarian
[6] = test system: SK-OV-3 ovarian
[7] = test system: IGROV1 ovarian
[8] = test system: OVCAR-3 ovarian
[9] = test system: HS 578T breast
[10] = test system: NCI/ADR-RES ovarian

| SMILES | growth [1] | growth [2] | growth [3] | growth [4] | growth [5] | growth [6] | growth [7] | growth [8] | growth [9] | growth [10] |
| --- | --- | --- | --- | --- | --- | --- | --- | --- | --- | --- |
| O=C1/C(=C/c2ccccc2Br)COc2ccc(O)c(O)c21 | 14.7% | 1.07% (active) | 9.72% (active) | 31.4% | 48.2% | 74.7% | -19.4% (active) | 8.7% (active) | 25.2% | 7.97% (active) |
| O=C(Nc1nn(-c2ccc(Cl)cc2Cl)nc1-c1ccccc1)c1ccccc1 | 46% | 75.7% | 103% | 92% | 106% | 117% | 95% | 90.7% | 105% | 106% |
| Cc1ccc(-c2nc3nc(-c4ccccc4)nc(N4CCNCC4)c3o2)cc1 | -43% (active) | -61.5% (active) | -73.8% (active) | -89.8% (active) | -82% (active) | -99.6% (active) | -76.7% (active) | -89.7% (active) | -51.4% (active) | -58.1% (active) |
| CC1=C(CCC(C)N(C)Cc2ccc(OCCCN3CCCC3)cc2)C(C)(C)CCC1 (stereo not given) | -24.9% (active) | -14.3% (active) | 45.7% | 25.4% | 60.2% | 36.5% | 42.9% | 23.6% | 36.4% | 63% |
| OCc1cccc(-c2ccc3ncc(-c4nc(NC5CC5)ncc4F)n3c2)c1 | -13.5% (active) | -29.8% (active) | -2.83% (active) | -9.98% (active) | -1.5% (active) | 14% | -13.3% (active) | -1.89% (active) | -29.8% (active) | -3.01% (active) |
| CCC(C)N(c1ccc(Cl)cc1)c1nc(-c2ccc(Br)cc2)cs1 (stereo not given) | 83.5% | 82.8% | 96.7% | 103% | 96.5% | 92.5% | 82.1% | 107% | 91.3% | 102% |
| O=C1NCCC12CCN(c1c(Cl)cncc1-c1ccc(O)cc1)CC2 | 94.3% | 85.5% | 89.1% | 83.6% | 105% | 85.4% | 69.2% | 104% | 101% | 91.8% |
| Cc1ccc2c(n1)C(=O)c1[nH]c3ccccc3c1C2=O | 39.8% | 46.9% | 53% | 67.9% | 22.2% | 85.6% | 33.8% | -5.11% (active) | 69.2% | 58.6% |
| CC(C)OC(=O)c1ccc2[nH]c(O)c(C(=Nc3ccc(N(C)C(=O)CN4CCN(C)CC4)cc3)c3ccccc3)c2c1 | -20.3% (active) | -28.9% (active) | -37.4% (active) | -36.2% (active) | -72.3% (active) | -81.6% (active) | -39.2% (active) | -75.7% (active) | -7.07% (active) | 38.4% |
| C#CCn1cnc2c(Nc3cccc(NC(=O)C=C)c3)ncnc21 | 68.5% | 81.9% | 76.2% | 82% | 86.6% | 73.5% | 74.8% | 88.5% | 74.5% | 92.5% |
| CCN(CC)CCOc1ccc(C(=C(C)c2ccc(Cl)cc2)c2ccc(OCCN(CC)CC)cc2)cc1 | -54.4% (active) | -49.8% (active) | -47.1% (active) | -84.1% (active) | -62.1% (active) | -79.9% (active) | -86.9% (active) | -70.5% (active) | -52.5% (active) | -68.2% (active) |
| COc1ccc2c(c1)[n+]([O-])c(C(=O)/C=C/C=C(\Cl)c1cc(OC)c(OC)c(OC)c1)c(C)[n+]2[O-] | 89.5% | 109% | 43.7% | 104% | 108% | 38% | 64.6% | 93% | 68% | 91% |
| Cc1cccnc1NC(=S)Nc1ncccc1C | 88.5% | 80.9% | 99.3% | 124% | 134% | -65.6% (active) | 103% | 100% | 111% | 117% |
| COc1cc(OC)cc(C2=C3CC[C@@H]4[C@H](CC[C@]5(C)C(=O)CC[C@@H]45)C3=CC3C(O)c4cccnc4N4C(=O)COC234)c1 (stereo not given in full) | 82.3% | 96.2% | 95% | 95.5% | 87.1% | 116% | 101% | 115% | 90.1% | 105% |
| CCCCCCNC(=O)Oc1ccc(/C(=C(/C)Cc2ccc(OC)cc2)c2ccc(OCCCN(C)C)cc2)cc1 | -53.3% (active) | -20.4% (active) | 13.3% | 85.3% | 60.7% | 88.4% | 41.6% | 55.9% | 52.9% | 67.5% |
| CCCCN[C@H]1CC[C@@]2(C)[C@@H](CC[C@@]3(C)[C@H]2[C@H](O)C[C@H]2/C(=C(\CCC=C(C)C)C(=O)OC)[C@@H](OC(C)=O)C[C@@]23C)[C@@H]1C | 74.5% | 95.9% | 102% | 91.4% | 102% | 104% | 99.2% | 106% | 87.3% | 100% |
| COc1ccc2nc(NC(=O)CSc3nnc4n3S(=O)(=O)c3ccccc3N4C)sc2c1 | 65.1% | 74.1% | 84.6% | 97.5% | 107% | 136% | 12.9% | 112% | 89.8% | 98.5% |
| O=C(c1ccc(-c2ccccc2)cc1)c1ccc([N+](=O)[O-])cc1 | 86.8% | 66.1% | 104% | 120% | 105% | -100% (active) | 101% | 104% | 110% | 114% |
| C=C1C(=O)O[C@H]2[C@H]1CC/C(COC(=O)NCc1cc[nH]c1)=C\CC[C@@]1(C)O[C@@H]21 | 4.94% (active) | 30.2% | 70.8% | 50.5% | 57.1% | 75.7% | 15.5% | 16.6% | 63% | 90.6% |
| COc1ccc(-c2cc(-c3ccc(Cl)cc3)c(C#N)c(=O)n2CCCCC(=O)Nc2ccccc2N)cc1 | 15.5% | 0.147% (active) | 42.8% | 58.6% | 66.5% | 78% | 47.4% | 69.5% | 75.7% | 37.3% |
| Cc1c(-c2nc3ccc(F)cc3c(=O)[nH]2)c2ccccc2n1C | 11.3% | 40.9% | 46.9% | 79.4% | 59.4% | 43.2% | 38.9% | 10.3% | 3.2% (active) | 21.9% |
| Fc1ccc2[nH]cc(-c3nonc3-c3c[nH]c4ccc(Br)cc34)c2c1 | 15.2% | 29.9% | 27% | 36.8% | 36% | 44.3% | 41.6% | 34.3% | 39.5% | 23% |
| CCOc1ccc(NC(=O)CSc2oc(-c3ccccc3)nc2S(=O)(=O)c2ccc(F)cc2)cc1 | 69.8% | 73% | 49.5% | 103% | 66.1% | 77.5% | 94.8% | 64.9% | 74.2% | 67.3% |
| O=C(c1ccccc1)C1C(=O)N2C(=S)N(c3ccccc3)C(=O)C2C1c1ccc(Cl)cc1 (stereo not given) | 101% | 103% | 94.8% | 102% | 90.8% | 88% | 54.2% | 95.6% | 88.9% | 96.4% |
| O=C(CSc1nc2ccc([N+](=O)[O-])cc2[nH]1)Nc1ccc(F)cc1 | 33.7% | 24.1% | 67.3% | 91.8% | 34.6% | 63.1% | 68.4% | 47.8% | 74% | 59% |
| CCCNC(=O)Oc1ccc(/C(=C(/C)Cc2ccc(OC)cc2)c2ccc(OCCCN(C)C)cc2)cc1 | 8.47% (active) | 77.3% | 86.5% | 94% | 85.2% | 98.3% | 91.1% | 94.3% | 72.3% | 79.1% |
| CCN(CC)CCNC(=O)c1cn2ncnc(Oc3ccc(NC(=O)Nc4ccc(Cl)c(C(F)(F)F)c4)c(F)c3)c2c1C | -32.3% (active) | -16.6% (active) | 45.4% | 54.6% | 6.15% (active) | 82% | -36.6% (active) | -3.03% (active) | -7.92% (active) | 56.8% |

— PubChem BioAssay (NCI)
